This is an account of results in publication PMC7862700, “An all-to-all approach to the identification of sequence-specific readers for epigenetic DNA modifications on cytosine”.

Holding throughout (assay): DAPPL (digital affinity profiling via proximity ligation, sequencing); 10 mM Tris-HCl pH 7.5, 50 mM NaCl, 1 mM DTT, 4% glycerol, room temperature, 30 min; GST-TFs on glutathione beads, 16-mer random dsDNA library, 0.1% formaldehyde crosslink after washing; high values mean tight binding
Holding throughout (conditions): protein: recombinant; tags: N-terminal GST; dsDNA, one strand shown

One assay deals with T1, FLI1 (Homo sapiens, UniProt Q01543 1-452).
T1 sequence: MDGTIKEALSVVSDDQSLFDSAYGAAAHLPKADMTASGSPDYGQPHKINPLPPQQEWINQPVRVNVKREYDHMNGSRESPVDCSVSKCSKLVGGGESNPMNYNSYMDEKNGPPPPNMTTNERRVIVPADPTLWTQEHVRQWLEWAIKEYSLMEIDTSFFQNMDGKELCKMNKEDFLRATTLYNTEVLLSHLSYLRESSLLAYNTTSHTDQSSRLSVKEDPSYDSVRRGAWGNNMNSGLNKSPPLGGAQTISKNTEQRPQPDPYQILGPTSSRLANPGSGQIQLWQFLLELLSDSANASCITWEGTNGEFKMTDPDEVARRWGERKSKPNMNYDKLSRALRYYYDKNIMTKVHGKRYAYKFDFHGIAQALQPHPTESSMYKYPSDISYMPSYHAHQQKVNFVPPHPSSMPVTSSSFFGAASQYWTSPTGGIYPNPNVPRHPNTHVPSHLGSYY
The method in brief:
(§1)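 Each value of binding signal is a hexamer's read frequency for a factor divided by the same hexamer's frequency in the tag-only sample. Barcoded, bead-captured GST fusions of human transcription factors made in yeast were pooled with that sample and incubated with 200 nmole of a random double-stranded 16-mer DNA library in Tris/NaCl/DTT/glycerol buffer at room temperature for 30 min. Washing, 0.1% formaldehyde crosslinking, proximity ligation, PCR and Illumina NextSeq500 sequencing followed.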

Another assay concerns the target T2, ELK1 (Homo sapiens, UniProt P19419 1-428).
T2 sequence: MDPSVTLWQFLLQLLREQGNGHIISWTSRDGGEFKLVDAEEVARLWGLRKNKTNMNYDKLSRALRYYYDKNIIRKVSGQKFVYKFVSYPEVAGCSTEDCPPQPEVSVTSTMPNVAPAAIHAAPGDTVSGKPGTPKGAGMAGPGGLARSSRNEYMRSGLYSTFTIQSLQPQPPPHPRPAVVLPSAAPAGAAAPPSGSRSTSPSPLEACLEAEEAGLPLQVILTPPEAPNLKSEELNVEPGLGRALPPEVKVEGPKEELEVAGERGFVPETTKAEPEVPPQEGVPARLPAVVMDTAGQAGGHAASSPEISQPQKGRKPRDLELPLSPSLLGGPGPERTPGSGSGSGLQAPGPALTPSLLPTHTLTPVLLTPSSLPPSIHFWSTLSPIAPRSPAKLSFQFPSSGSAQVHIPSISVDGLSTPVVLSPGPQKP
The method in brief: as §1

A further assay has as its target T3, GABPA (Homo sapiens, UniProt Q06546 1-454).
T3 sequence: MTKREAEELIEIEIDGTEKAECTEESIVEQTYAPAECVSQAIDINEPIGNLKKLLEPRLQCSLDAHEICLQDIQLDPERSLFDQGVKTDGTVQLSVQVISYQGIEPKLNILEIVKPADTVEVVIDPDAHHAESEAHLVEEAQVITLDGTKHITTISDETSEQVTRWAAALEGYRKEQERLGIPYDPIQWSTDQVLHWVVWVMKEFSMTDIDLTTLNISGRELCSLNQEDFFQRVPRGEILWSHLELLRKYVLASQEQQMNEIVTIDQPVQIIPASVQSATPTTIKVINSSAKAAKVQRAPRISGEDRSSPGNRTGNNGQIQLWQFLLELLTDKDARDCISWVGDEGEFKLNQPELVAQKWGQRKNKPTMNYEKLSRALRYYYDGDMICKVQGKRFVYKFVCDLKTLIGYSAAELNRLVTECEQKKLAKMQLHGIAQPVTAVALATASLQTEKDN
Put shortly: as §1

The next assay has as its target T4, ERG (Homo sapiens, UniProt P11308 1-479).
T4 sequence: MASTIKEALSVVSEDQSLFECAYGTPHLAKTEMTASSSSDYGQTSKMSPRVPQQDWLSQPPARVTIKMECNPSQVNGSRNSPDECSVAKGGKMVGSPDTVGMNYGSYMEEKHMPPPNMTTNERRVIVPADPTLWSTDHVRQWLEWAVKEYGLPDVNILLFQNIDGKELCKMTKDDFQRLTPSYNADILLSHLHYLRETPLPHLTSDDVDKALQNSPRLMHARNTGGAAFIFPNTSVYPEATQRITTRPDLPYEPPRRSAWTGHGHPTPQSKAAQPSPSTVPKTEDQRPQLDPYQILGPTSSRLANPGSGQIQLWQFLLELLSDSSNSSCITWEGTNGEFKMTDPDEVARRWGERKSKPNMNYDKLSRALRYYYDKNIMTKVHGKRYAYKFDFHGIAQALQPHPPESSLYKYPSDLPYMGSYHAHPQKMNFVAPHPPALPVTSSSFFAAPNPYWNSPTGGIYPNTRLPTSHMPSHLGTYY
The method in brief: as §1

A further assay has as its target ELF1 (Homo sapiens, UniProt P32519 1-619). Put shortly: as §1
Another assay concerns the target T5, EHF (Homo sapiens, UniProt Q9NZC4 1-300).
T5 sequence: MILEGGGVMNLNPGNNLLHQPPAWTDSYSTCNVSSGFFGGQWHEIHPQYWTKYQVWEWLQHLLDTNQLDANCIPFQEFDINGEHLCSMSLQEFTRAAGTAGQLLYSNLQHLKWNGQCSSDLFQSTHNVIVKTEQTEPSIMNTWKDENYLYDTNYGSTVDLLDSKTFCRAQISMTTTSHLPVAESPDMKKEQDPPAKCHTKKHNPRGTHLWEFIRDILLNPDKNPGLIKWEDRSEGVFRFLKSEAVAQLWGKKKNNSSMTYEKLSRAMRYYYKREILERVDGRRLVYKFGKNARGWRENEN
The method in brief:
as §1

A further assay deals with SPIB (Homo sapiens, UniProt Q01892 1-262). The method in brief:
as §1

The target of the next assay is T6, ELK3 (Homo sapiens, UniProt P41970 1-407).
T6 sequence: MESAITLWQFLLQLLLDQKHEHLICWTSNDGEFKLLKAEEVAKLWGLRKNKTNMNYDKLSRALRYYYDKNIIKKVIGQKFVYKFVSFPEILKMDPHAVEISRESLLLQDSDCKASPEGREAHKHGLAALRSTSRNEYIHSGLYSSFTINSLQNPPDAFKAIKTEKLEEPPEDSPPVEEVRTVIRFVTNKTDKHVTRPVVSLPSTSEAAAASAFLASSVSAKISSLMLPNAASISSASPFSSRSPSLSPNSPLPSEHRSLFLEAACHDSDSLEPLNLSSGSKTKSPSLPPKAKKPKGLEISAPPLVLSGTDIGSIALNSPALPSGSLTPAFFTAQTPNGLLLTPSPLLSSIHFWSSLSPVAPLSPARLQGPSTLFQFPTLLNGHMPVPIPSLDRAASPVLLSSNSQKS
The method in brief:
as §1

The next assay has as its target T7, FEV (Homo sapiens, UniProt Q99581 1-238).
T7 sequence: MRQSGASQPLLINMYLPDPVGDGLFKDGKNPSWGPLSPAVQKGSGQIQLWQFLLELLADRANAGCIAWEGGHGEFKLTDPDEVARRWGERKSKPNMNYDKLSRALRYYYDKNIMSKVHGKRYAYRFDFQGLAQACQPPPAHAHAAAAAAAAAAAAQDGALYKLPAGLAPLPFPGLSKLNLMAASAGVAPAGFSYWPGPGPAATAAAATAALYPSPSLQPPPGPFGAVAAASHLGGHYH
Put shortly:
as §1

The target of a further assay is T8, SPIC (Homo sapiens, UniProt Q8N5J4 1-248).
T8 sequence: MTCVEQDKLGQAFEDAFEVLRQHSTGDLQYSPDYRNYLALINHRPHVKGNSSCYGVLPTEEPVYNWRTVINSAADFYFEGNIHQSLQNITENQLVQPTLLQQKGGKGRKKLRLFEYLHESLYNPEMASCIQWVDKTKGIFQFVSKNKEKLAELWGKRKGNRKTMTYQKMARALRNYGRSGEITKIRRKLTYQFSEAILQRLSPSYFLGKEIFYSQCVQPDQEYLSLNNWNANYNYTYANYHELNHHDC
Put shortly:
as §1

The next assay has as its target ELF4 (Homo sapiens, UniProt Q99607 1-663). The method in brief:
as §1

Chain of ELF4 (Q99607 whole entry): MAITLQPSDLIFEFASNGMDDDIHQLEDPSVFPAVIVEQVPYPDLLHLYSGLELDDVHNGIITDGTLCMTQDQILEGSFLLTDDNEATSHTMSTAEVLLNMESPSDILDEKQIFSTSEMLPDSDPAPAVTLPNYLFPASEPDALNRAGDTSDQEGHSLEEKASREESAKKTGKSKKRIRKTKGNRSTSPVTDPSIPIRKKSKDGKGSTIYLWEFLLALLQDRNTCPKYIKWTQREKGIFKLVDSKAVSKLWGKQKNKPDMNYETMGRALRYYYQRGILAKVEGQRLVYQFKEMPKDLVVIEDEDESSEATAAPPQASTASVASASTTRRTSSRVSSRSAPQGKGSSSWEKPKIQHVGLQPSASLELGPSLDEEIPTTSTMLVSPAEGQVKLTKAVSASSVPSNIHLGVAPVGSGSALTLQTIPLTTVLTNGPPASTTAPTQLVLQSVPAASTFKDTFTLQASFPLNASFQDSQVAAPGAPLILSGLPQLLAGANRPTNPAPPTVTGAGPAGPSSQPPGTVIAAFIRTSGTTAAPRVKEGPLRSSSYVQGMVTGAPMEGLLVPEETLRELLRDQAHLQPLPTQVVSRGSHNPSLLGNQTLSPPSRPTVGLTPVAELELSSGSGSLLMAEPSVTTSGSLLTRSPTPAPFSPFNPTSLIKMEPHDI
Chain of SPIB (Q01892 whole entry): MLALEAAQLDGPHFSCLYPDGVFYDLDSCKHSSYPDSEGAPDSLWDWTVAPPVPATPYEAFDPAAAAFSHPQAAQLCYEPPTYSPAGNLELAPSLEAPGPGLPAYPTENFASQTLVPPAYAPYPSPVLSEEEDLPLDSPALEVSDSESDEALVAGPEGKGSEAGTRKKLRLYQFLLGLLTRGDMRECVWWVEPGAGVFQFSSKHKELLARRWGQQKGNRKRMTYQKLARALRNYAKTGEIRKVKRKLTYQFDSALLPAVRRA
Chain of ELF1 (P32519 whole entry): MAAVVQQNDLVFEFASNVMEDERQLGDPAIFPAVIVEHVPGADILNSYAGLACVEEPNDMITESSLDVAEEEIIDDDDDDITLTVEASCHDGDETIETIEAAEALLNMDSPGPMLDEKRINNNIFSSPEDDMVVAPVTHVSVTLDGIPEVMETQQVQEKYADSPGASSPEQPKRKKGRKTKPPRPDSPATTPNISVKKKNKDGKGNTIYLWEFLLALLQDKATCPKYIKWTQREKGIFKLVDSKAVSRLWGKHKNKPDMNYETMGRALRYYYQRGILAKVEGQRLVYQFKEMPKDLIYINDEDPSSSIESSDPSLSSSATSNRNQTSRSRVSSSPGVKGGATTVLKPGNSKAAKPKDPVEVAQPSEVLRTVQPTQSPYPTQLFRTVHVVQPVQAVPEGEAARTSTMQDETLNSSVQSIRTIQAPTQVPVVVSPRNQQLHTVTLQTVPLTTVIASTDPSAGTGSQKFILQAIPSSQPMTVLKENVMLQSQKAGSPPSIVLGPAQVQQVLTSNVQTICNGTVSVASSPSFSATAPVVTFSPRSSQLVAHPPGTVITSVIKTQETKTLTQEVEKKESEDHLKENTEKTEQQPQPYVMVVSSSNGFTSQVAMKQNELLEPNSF

Take CGTTGC: the binding signal was 1.09 fold enrichment (6-mer frequency, TF over GST control) with FLI1; 1.19 fold enrichment (6-mer frequency, TF over GST control) with ELK1; 1.04 fold enrichment (6-mer frequency, TF over GST control) in the assay with GABPA; 1.06 fold enrichment (6-mer frequency, TF over GST control) with ERG; 1.11 fold enrichment (6-mer frequency, TF over GST control) in the assay with ELF1; 1.07 fold enrichment (6-mer frequency, TF over GST control) in the assay with EHF. Also, the binding signal with SPIB was 1.18 fold enrichment (6-mer frequency, TF over GST control); with ELK3, 1.04 fold enrichment (6-mer frequency, TF over GST control); with FEV, 1.11 fold enrichment (6-mer frequency, TF over GST control); with SPIC, 1.25 fold enrichment (6-mer frequency, TF over GST control); in the assay with ELF4, 1.06 fold enrichment (6-mer frequency, TF over GST control).
